The text below walks through data of PubChem BioAssay (NCATS).

SMILES strings stand for the structures. Several values for one entry are separate records, joined by “and”; a condition that tells them apart may be missing. Equal values may be shown once. Inconclusive results are not listed. Activity calls are given as the source filed them. Unless noted, calls follow the shape of the dose curve; as a rule, active = well fitted cell-killing curve with a large enough effect; inconclusive = small, poorly fitted or top-dose-only effect; inactive = flat fitted curve, though single readings scatter.

Test [1] is described as follows: Cell Viability - LYMP2-023 (AID 975).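 Also: cellular ATP measured by luciferase luminescence as viability proxy; series mostly up to about 92 µM; plate controls were DMSO only for no effect and 92 µM tetraoctylammonium bromide control for full effect; nearly all actives have a fitted effect of over 55% in size.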 Summed up: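 Steps: seed 2500 human lymphoblastoid cells per well, incubate 5 hr at 37 C, add compound for 24 hr at 37 C, add CellTiter-Glo, hold 30 min at room temperature, read luminescence. AC50 derived by Hill modelling.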
Test [2] in a line: Cell Viability - LYMP2-025 (AID 976).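 Also: series mostly up to about 92 µM; plate controls were DMSO only for no effect and tetraoctylammonium bromide control for full effect.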 The gist of the method:
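Acute cytotoxicity is scored as a concentration-dependent fall in intracellular ATP, measured by luciferase luminescence, in human lymphoblastoid LYMP2-025 cells exposed to compound for 24 hours at 37 C. AC50 values come from standard Hill fits.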

Test [3] is described as follows: Cell Viability - LYMP2-002 (AID 977).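 Also: series mostly up to about 92 µM; compound exposure lasted 24 h at 37 °C; plate controls were DMSO only for no effect and 92 µM tetraoctylammonium bromide for full effect.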 The gist of the method: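 Human lymphoblastoid cells, 2500/well, complete medium; 5 h 37 C settle; compound 24 h 37 C; CellTiter-Glo, 30 min RT; luminescence. Decrease in ATP = cytotoxicity; AC50 via Hill equation.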
Test [4] in a line: Cell Viability - LYMP2-006 (AID 978). Also: series mostly up to about 92 µM; % is scaled to controls: 0 for no effect and ±100 for the full control effect; nearly all actives have a fitted effect of over 60% in size. The gist of the method: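 Human lymphoblastoid cells, 2500 per well, were preincubated 5 hr at 37 C, then exposed to compounds for 24 hr at 37 C in complete medium. Viability was read as intracellular ATP by CellTiter-Glo luminescence; AC50 from Hill-equation fits of qHTS concentration-response data.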
A short description of test [5]: Cell Viability - LYMP2-007 (AID 979).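 Also: cells exposed to compound for 24 h before reading; 0% = DMSO only and the negative end = 92 µM tetraoctylammonium bromide; nearly all actives have a fitted effect of over 60% in size.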 Summed up:
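Cells are seeded at 2500 per well and rested 5 hr. Compounds are then added over a concentration series for 24 hr at 37 C. CellTiter-Glo is added for 30 min at room temperature before luminescence reading.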

Test [6] can be described thus: Cell Viability - LYMP2-008 (AID 980). Also: % is scaled to controls: 0 for no effect and ±100 for the full control effect; nearly all actives have a fitted effect of over 60% in size. The gist of the method: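 Cells seeded at 2500/well and rested 5 hr at 37 C; compounds added over a concentration range and incubated 24 hr at 37 C; CellTiter-Glo added, 30 min at room temperature; luminescence read and AC50 fitted with Hill model.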
A short description of test [7]: Cell Viability - LYMP2-012 (AID 982).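 Also: cellular ATP by luciferase luminescence where a drop means cytotoxicity; cells exposed to compound for one day before reading; 0% = DMSO only and full loss = 92 µM tetraoctylammonium bromide; nearly all actives have a fitted effect of over 55% in size.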
The nature of test [8]: Cell Viability - LYMP2-014 (AID 983).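 Also: series mostly up to about 92 µM; plate controls were DMSO only for no effect and 92 µM tetraoctylammonium bromide for full effect; nearly all actives have a fitted effect of over 50% in size.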 Summed up: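 Cells are plated at 2500/well and left 5 hr at 37 C. Compounds are added across a concentration range and incubated 24 hr at 37 C in complete medium. CellTiter-Glo is added, and luminescence is read after 30 min at room temperature.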
A short description of test [9]: Cell Viability - LYMP2-016 (AID 984). Also: % is scaled to controls: 0 for no effect and ±100 for the full control effect; nearly all actives have a fitted effect of over 55% in size. The gist of the method:
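Human lymphoblastoid cells (LYMP2-016), 2500/well in complete medium, preincubated 5 hr at 37 C, then compound-treated 24 hr at 37 C. Intracellular ATP read by CellTiter-Glo luminescence after 30 min at room temperature; AC50 from Hill-equation concentration-response fits.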

A short description of test [10]: Cell Viability - LYMP2-018 (AID 985).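 Also: compound exposure lasted 24 hr at 37 °C; plate controls were DMSO only for no effect and tetraoctylammonium bromide at 92 µM for full effect; nearly all actives have a fitted effect of over 50% in size.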 The gist of the method: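 Seed 2500 lymphoblastoid cells per well, incubate 5 hr at 37 C, add compound and incubate 24 hr at 37 C, add CellTiter-Glo, wait 30 min at room temperature, then read luminescence.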
Test [11] is described as follows: Cell Viability - LYMP2-020 (AID 986).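 Also: series mostly up to about 92 µM; plate controls were DMSO only for no effect and tetraoctylammonium bromide at 92 µM for full effect; nearly all actives have a fitted effect of over 55% in size.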 Summed up:
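Seed 2500 cells per well and incubate 5 hr at 37 C. Add compounds at a concentration series and incubate 24 hr at 37 C. Add CellTiter-Glo, wait 30 min at RT, read luminescence, and fit a Hill curve for AC50.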

Test [12] can be described thus: Cell Viability - LYMP2-022 (AID 987). The gist of the method: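 Cells were seeded at 2500 per well, rested 5 hr at 37 C, and treated with titrated compounds for 24 hr at 37 C. Cellular ATP was then quantified by luciferase luminescence, and AC50 values were derived from Hill-modelled concentration-response curves.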
The nature of test [13]: Cell Viability - LYMP2-024 (AID 988).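 Also: plate controls were DMSO only for no effect and 92 µM tetraoctylammonium bromide for full effect; nearly all actives have a fitted effect of over 60% in size.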 Summed up: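 qHTS cytotoxicity, human lymphoblastoid line, complete medium; 24 h cpd treatment, 37 C; CellTiter-Glo ATP luminescence readout; tetraoctylammonium bromide positive control; AC50 via Hill fit.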
Test [14] can be described thus: Cell Viability - LYMP2-026 (AID 989). Also: % is scaled to controls: 0 for no effect and ±100 for the full control effect; nearly all actives have a fitted effect of over 50% in size. Summed up: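 Cells are seeded at 2500 per well and held 5 hr at 37 C. Compounds are added in concentration series for 24 hr, then CellTiter-Glo reagent is applied and luminescence read.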
Test [15] can be described thus: Cell Viability - LYMP1-002 - Assay at 40 hr (AID 994). The gist of the method:
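Cells are plated at 2500 per well and rested 5 hr at 37 C. Compounds are added and incubated 40 hr at 37 C. CellTiter-Glo reagent is added for 30 min at room temperature before luminescence is read.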

Test [16] in a line: qHTS Assay for Identification of Small Molecule Inducers of Hypoxia Response (AID 2120; active = well fitted curve in the direction sought with a large enough effect in the signal ratio, with a control signal flat, not every such curve was filed as active; the % refers to the signal ratio; also: 0% is about no effect). The gist of the method: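 Cell-based qHTS for reporter induction: hypoxia response element controlled beta-lactamase in ME-180 cells. Compounds incubated 17 h at 37 degrees C; activity from blue/green (460/530 nm) ratio, inducers ranked by AC50.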
Test [17] concerns the target Bile acid receptor (Homo sapiens) (UniProt Q96RI1). As to the kind of experiment: qHTS assay for small molecule agonists of farnesoid X receptor signaling (AID 588527; calls by dose curve;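 also: series mostly up to about 77 µM; 0% = vehicle basal and 100% = reference agonist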). The following applies: HEK293T FXR-UAS-bla, beta-lactamase ratio, 16 h; stronger effect = higher value. The gist of the method: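 FXR-UAS-bla HEK293T, 10% dialyzed FBS; cpds up to 92 uM titration, 16 h 37 C; CCF4 dye 2 h RT; fluorescence. Normalized to chenodeoxycholic acid 100 uM (100%) and DMSO (0%); Hill fit gives EC50, efficacy.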

Test [18] deals with Glucocorticoid receptor (Homo sapiens) (UniProt P04150). Kind of test: qHTS assay for small molecule agonists of glucocorticoid receptor signaling (AID 588532; active = well fitted curve in the direction sought with a large enough effect in the signal ratio, with a control signal flat; the % refers to the signal ratio;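 also: 100% = dexamethasone at 0.1 µM and 0% = DMSO only wells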). Conditions: HeLa MMTV-bla, beta-lactamase ratio, agonist, 18 h; stronger effect = higher value; percent of dexamethasone control, DMSO zero. Summed up:
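Cells were plated and rested 3-5 h at 37 C, compounds were added in titration and incubated 18 h, then CCF4 substrate was loaded for 2 h at RT before reading blue/green fluorescence. EC50 came from Hill-equation fitting.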

For test [19] the target is unchanged. Kind of test: qHTS assay for small molecule antagonists of glucocorticoid receptor signaling (AID 588533; active = well fitted inhibition curve with a large enough effect in the signal ratio, with a control signal flat, not every such curve was filed as active; the % refers to the signal ratio;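 also: cells stimulated with 2 nM dexamethasone as agonist; % is scaled to controls: 0 for no effect and ±100 for the full control effect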). The gist of the method:
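Antagonist-mode qHTS: compound titrations added to GRE-bla HeLa cells, then dexamethasone 2 nM final; 18 h, 37 C. CCF4 FRET fluorescence normalized to dexamethasone and DMSO; IC50 from Hill fit.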

Test [20] concerns the target Peroxisome proliferator-activated receptor delta (Homo sapiens) (UniProt Q03181). As to the kind of experiment: qHTS assay for small molecule agonists of peroxisome proliferator-activated receptor delta signaling (AID 588534; calls by dose curve;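 also: 0% = DMSO basal wells and 100% = positive control agonist at 10 µM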). The gist of the method: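 Agonist-mode qHTS; reporter cells, 5 hrs 37 C pre-incubation; compound titration, 18 hrs 37 C; CCF4 dye, 2 hrs RT; fluorescence read. EC50/efficacy via Hill fit.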
On the technique in general: qHTS replaces the single test concentration by a dilution series.

Test [21] can be described thus: qHTS assay for small molecule antagonists of peroxisome proliferator-activated receptor delta signaling (AID 588535; active = well fitted inhibition curve with a large enough effect in the signal ratio, with a control signal flat, not every such curve was filed as active; the % refers to the signal ratio;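 as to max response: cells co-treated with a PPAR-delta agonist as stimulator during compound exposure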). The following applies: HEK293T PPARd-UAS-bla, beta-lactamase FRET ratio, 18 h; 460 nm channel. Summed up:
(§1)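 Fluorescence from CCF4-loaded GeneBLAzer PPAR-delta-UAS-bla HEK293T cells (2 hrs RT loading) quantified reporter inhibition after an 18 hr, 37 C compound exposure across a titration.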

The target in test [22] is Peroxisome proliferator-activated receptor delta (Homo sapiens) (UniProt Q03181). Described as above. The gist of the method:
as §1

Peroxisome proliferator-activated receptor delta (Homo sapiens), sequence (Q03181 whole entry, looked up): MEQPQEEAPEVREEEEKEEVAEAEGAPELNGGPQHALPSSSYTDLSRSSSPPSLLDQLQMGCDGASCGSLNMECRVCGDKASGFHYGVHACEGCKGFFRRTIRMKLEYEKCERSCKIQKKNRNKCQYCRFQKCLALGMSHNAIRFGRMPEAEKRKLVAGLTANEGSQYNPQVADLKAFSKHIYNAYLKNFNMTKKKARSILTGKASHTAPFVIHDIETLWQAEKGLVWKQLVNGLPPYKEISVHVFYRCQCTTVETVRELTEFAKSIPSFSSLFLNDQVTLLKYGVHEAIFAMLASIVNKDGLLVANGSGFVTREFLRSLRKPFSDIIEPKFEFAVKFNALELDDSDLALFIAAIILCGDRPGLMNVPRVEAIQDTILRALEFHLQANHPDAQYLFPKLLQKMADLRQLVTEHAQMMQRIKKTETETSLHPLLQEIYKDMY
Glucocorticoid receptor (Homo sapiens), sequence (P04150 whole entry, looked up): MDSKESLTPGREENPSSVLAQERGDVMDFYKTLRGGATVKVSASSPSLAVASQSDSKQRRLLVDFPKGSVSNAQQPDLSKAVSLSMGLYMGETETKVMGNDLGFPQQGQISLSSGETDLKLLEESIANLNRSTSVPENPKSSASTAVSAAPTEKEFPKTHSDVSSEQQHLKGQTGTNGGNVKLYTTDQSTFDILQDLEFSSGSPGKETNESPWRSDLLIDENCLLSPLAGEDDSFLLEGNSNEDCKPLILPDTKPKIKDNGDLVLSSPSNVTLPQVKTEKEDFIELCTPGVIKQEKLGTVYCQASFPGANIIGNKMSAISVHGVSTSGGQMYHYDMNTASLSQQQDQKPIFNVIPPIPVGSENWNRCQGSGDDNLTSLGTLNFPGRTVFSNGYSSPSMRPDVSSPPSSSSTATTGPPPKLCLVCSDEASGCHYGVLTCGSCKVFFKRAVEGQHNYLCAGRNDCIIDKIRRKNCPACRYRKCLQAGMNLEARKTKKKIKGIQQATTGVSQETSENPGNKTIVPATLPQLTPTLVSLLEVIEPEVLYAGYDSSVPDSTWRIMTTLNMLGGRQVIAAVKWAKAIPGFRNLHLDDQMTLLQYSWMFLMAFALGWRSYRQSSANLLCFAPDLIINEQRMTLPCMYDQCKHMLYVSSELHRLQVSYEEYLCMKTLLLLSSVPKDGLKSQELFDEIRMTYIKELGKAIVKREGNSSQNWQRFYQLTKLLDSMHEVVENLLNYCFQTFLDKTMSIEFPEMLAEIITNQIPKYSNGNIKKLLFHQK
Bile acid receptor (Homo sapiens), sequence (Q96RI1 whole entry, looked up): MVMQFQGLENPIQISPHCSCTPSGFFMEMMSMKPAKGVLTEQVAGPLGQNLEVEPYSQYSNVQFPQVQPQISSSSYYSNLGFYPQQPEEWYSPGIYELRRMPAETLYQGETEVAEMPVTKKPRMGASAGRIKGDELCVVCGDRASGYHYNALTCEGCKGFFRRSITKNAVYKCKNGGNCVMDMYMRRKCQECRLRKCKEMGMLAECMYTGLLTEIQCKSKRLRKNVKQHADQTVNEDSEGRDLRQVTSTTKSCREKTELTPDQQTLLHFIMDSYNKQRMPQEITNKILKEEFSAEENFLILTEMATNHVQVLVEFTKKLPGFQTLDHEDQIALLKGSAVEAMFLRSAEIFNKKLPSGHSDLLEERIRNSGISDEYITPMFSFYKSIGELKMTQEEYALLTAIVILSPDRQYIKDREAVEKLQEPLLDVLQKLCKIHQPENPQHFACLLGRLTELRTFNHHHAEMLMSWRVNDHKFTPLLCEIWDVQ

With `Clc1cc(Cl)c(-c2cc(Cl)c(Cl)cc2Cl)cc1Cl`, the Potency entry in [1], in [2], in [3], in test [4], in [5] and in test [6] was “inactive” throughout. Further, the Potency entry in test [7], in test [8], in test [9], in test [10], in [11] and in test [12] was “inactive” each time. For the same compound, the Potency entry in test [13], in test [14], in test [15], in test [19] and in test [22] was “inactive” each time. Further, the outcome in test [16] and in [20] was inactive. In addition, the activation is 4.83% (inactive) in test [17]; 0.333% (inactive) and 5.15% (inactive) in test [18]. Moreover, in test [21], the max response is 34.2% and 61.4%.
